Hits are enriched below; roughly 4.1% of the tested compounds scored in any of these assays.
ssDAF-12 act: activators of S. stercoralis DAF-12 nuclear receptor; HEK293 ssDAF-12/GRIP1 lit1-tk-luc reporter, luminescence; % of 3 µM dafachronic acid response; activation, % at 6.8 µM; 370,000 compounds, 1% hits;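 active = activation above the mean over all tested compounds plus 3 SD, cut at about 0.9% in these data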
DAX1 inh-1: inhibitors of DAX1 repression of SF-1 activated StAR promoter. inhibition, % at 6.8 µM. 370,000 compounds, 1.1% hits. HEK293T StAR-luciferase reporter, SF-1/DAX-1 repression relief. AID 652010;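 active = inhibition above the mean over all tested compounds plus 3 SD, cut at about 3.6% in these data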;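 also: higher inhibition means more luminescence from relief of DAX-1 repression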
hcDAF12 agonist: activates DAF-12 receptor from parasite H. contortus; AID 652067; 370,000 compounds, 1.4% hits; activation, % at 6.8 µM; HEK293 hcDAF-12 lit1-tk-luc reporter, luminescence; 0% DMSO, 100% Δ7-dafachronic acid;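 active = activation above the mean of all tested compounds plus 3 SD, cut at about 5.5% in these data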
hgDAF12 agonist: agonists of H. glycines DAF-12 nuclear receptor; activation, % at 6.8 µM; HEK293 GAL4-hgDAF12 UAS-luciferase reporter, agonist luminescence; normalized to butyrate control; 370,000 compounds, 1.8% hits;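 active = activation above a cutoff set at the mean of all screened compounds plus 3 SD, cut at about 10% in these data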
PolyA inhibitor: blocks polyadenylation in yeast reporter cells | S. cerevisiae SKY197-pL101 polyadenylation reporter, beta-gal luminescence; efflux-impaired pdr1/pdr3 knockout yeast; score 100 = 6 SD above DMSO | activity score, % at 12 µM | 300,000 compounds, 0.02% hits;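 active = lowest replicate activity score at least 50, where 100 means six control SD above control mean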;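 also: yeast exposed to compound for 9 h at 30 °C; higher score means more reporter readthrough which indicates perturbed polyadenylation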
DAX1 inh-2: inhibits human nuclear receptor DAX1; HEK293 Gal4-DAX1 luciferase reporter, luminescence; 340,000 compounds, 0.99% hits; inhibition, % at 6.75 µM;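 active = inhibition above the mean over all tested compounds plus 3 SD, cut at about 4.2% in these data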;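 also: inhibition shows as a rise in luminescence from relieved DAX1 repression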
Target sequence (P51843 207-470 limits assumed): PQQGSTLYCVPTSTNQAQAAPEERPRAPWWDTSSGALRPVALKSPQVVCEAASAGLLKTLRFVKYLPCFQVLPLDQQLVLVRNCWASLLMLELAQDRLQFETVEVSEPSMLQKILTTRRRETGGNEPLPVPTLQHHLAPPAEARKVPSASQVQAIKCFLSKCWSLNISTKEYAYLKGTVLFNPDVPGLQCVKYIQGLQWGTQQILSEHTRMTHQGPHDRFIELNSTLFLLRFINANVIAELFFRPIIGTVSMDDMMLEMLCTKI
Each line names hits and unclear results; the compound was inactive in the other large screens.

CCCCNS(=O)(=O)/C=C/c1ccccc1CCNC(=O)OC(C)(C)C	none (no result: PolyA inhibitor, DAX1 inh-2)
CC(=O)OCCN1c2ccccc2Sc2cnccc21	hgDAF12 agonist 10.7 (no result: PolyA inhibitor)
Cc1cc(-c2nc(-c3ccc(C(C)(C)C)cc3)no2)no1	none
CC(C)c1ccc(NC(=O)N2CCc3ccccc3C2)cc1	hcDAF12 agonist 5.8
Clc1cccc(-c2csc(Nc3cccnc3)n2)c1	hcDAF12 agonist 5.8
CCOc1ccc(-c2noc(-c3cccnc3)n2)cc1OC	none
C[C@H]1COc2cc(Br)ccc2S(=O)(=O)N1Cc1cn(Cc2ccco2)nn1	none (no result: PolyA inhibitor, DAX1 inh-2)
O=C(Nc1nc2c(s1)CCCC2)c1ccc(N2C(=O)CCC2=O)cc1	DAX1 inh-1 4.2
Brc1ccc(/C=C/C=N/Nc2nc3ccccc3s2)cc1	none
O=C(O)Cc1sc(Nc2ccc(Cl)cc2)nc1-c1cccs1	hcDAF12 agonist 5.8 (no result: DAX1 inh-2)
CC(=O)N1CCN=C1SCc1ccccc1Cl	DAX1 inh-2 5.0
O=C(Nc1nc(-c2cccs2)c(-c2ccccc2)s1)c1ccco1	none
O=C(CC1CCCCC1)NCCCN1CCOCC1	hcDAF12 agonist 6.1
COc1ccc(C2=NN(C(C#N)c3ccc(OC)cc3)C(c3ccccc3)C2)cc1 (stereo not drawn)	hcDAF12 agonist 6.4, hgDAF12 agonist 13, DAX1 inh-2 5.4
Cc1c(C(=O)Nc2ccc(Oc3ccccc3)cc2)sc2nc3n(c(=O)c12)CCC3	none
CC(C)OCC1Cn2c(nc3c2c(=O)n(C)c(=O)n3C)O1 (stereo not drawn)	none
COc1ccc(S(=O)(=O)N(C)C[C@@H]2Oc3c(NC(=O)Nc4cccc5ccccc45)cccc3C(=O)N([C@@H](C)CO)C[C@H]2C)cc1	none (no result: DAX1 inh-1, PolyA inhibitor, DAX1 inh-2)
O=C(COc1cccnc1[N+](=O)[O-])c1c[nH]c2ccccc12	hcDAF12 agonist 5.9
C=CCN1C(=O)[C@H](CC(=O)NCCCCc2ccccc2)[C@@]2(C(=O)OCC)CCCC=C12	none (no result: PolyA inhibitor, DAX1 inh-2)
Cc1cc(C)cc(Nc2ncc3c(n2)CC(c2ccco2)CC3=O)c1 (stereo not drawn)	none
COc1ccc(CC2(C)OC(c3ccccc3)=NN2C(C)=O)cc1 (stereo not drawn)	none
CCOc1ccc(-c2nc(-c3cccnc3)no2)cc1	DAX1 inh-1 4.5, hgDAF12 agonist 12
CC(C)[C@H](NC(=O)C1CCC(CNC(=O)[C@@H]2CCCN2C(=O)OC(C)(C)C)CC1)C(=O)O (stereo partly drawn)	none
CNC(C)C#Cc1ccc2c(=O)c3cc(C)c(C)cc3oc2c1 (stereo not drawn)	hgDAF12 agonist 11
CN1CCN(C2CN(Cc3cn(Cc4ccc(F)cc4)nn3)S(=O)(=O)C2)CC1 (stereo not drawn)	none (no result: PolyA inhibitor, DAX1 inh-2)
COc1ccc(S(=O)(=O)NCc2cc(=O)n(C)c(=O)n2C)cc1C	none
COC(=O)c1cc(NC(=O)c2c(Cl)cnn2C)cc(C(=O)OC)c1	none
Cc1ccc(NC(=O)c2cc(-c3ccc(F)cc3)on2)cc1C	DAX1 inh-2 6.1
Cc1ccc(C(=O)C[n+]2cccc3ccccc32)cc1	ssDAF-12 act 1.7, hcDAF12 agonist 6.0
COC(=O)[C@]12C[C@H](CC(=O)NCc3ccc(C)o3)C(=O)N(Cc3cccc4ccccc34)C1=C[C@H](COCc1ccccc1)O[C@@H]2C	none (no result: PolyA inhibitor, DAX1 inh-2)
CCOc1ccc(-c2noc(COC)n2)cc1OC	ssDAF-12 act 4.0 (no result: PolyA inhibitor)
COC(=O)[C@]12C[C@H](CC(=O)NCc3cccc4ccccc34)C(=O)N(CCc3ccc(OC)c(OC)c3)C1=C[C@H](C(C)(C)C)O[C@@H]2C	none (no result: PolyA inhibitor, DAX1 inh-2)
O=C(Nc1ccc(F)c(Cl)c1)c1ccc2c(c1)OCO2	hcDAF12 agonist 6.2, hgDAF12 agonist 11
CCCC1CCC2(CCCN2CCOC(=O)Nc2ccccc2OC)CC1 (stereo not drawn)	none (no result: DAX1 inh-1, PolyA inhibitor, DAX1 inh-2)
O=C(O)C1Cc2[nH]cnc2C(c2ccccc2O)N1 (stereo not drawn)	hcDAF12 agonist 6.0
C=CCn1c(/N=C/c2ccc3c(c2)OCO3)nc2ccccc21	ssDAF-12 act 1.2
CC1CCN(C(=O)CCCOc2ccc(Cl)cc2)CC1	ssDAF-12 act 1.3
CCCN1CNc2c(c(=O)[nH]c(=S)n2CCc2c(Cl)cccc2Cl)C1	none (no result: DAX1 inh-1, PolyA inhibitor, DAX1 inh-2)
O=C(Cc1nc(=O)c2ccccc2s1)Nc1ccccc1	hcDAF12 agonist 5.9, hgDAF12 agonist 11
CC(C)(C)NC(=O)C(c1ccnc2ccccc12)n1c(=O)c(-c2ccco2)nc2ccccc21 (stereo not drawn)	DAX1 inh-1 4.0 (no result: PolyA inhibitor, DAX1 inh-2)
COC(=O)C/C(C)=N/Nc1ccc(S(=O)(=O)N2CCCC2)cc1[N+](=O)[O-]	DAX1 inh-2 4.5
O=C1/C(=C\c2ccc3ccccc3c2)CCCc2ccccc21	none
CCn1c(COc2ccc(Cl)cc2)nnc1SC1CCc2ccccc2C1=O (stereo not drawn)	ssDAF-12 act 1.5
O=C(CCc1nnc(CCCc2ccccc2)o1)NCCCC1CCCC1	hgDAF12 agonist 11
Cc1cccc(C(=O)N2CCN(c3ccc(N4CCOCC4)nn3)CC2)c1	ssDAF-12 act 2.2, DAX1 inh-2 4.4
CN(C)c1ccc(/C=C(/NC(=O)c2ccccc2)C(=O)N/N=C/c2ccc([N+](=O)[O-])c(O)c2)cc1	hgDAF12 agonist 12
O=C1COc2ccccc2C(c2nnnn2Cc2ccccc2)N1Cc1cccs1 (stereo not drawn)	none (no result: PolyA inhibitor, DAX1 inh-2)
C=CCSc1nncn1/N=C/c1ccc(OC)cc1	hgDAF12 agonist 11.2, DAX1 inh-2 4.9
O=C(O)/C=C/C(=O)Nc1ccc(-n2nccc2C(F)(F)F)cc1	DAX1 inh-2 4.2
Cc1cc(C(=O)NC2CCCCCC2)c2ccccc2n1	none (no result: PolyA inhibitor)
CN(Cc1ccc(F)cc1)C(=O)CCc1nnc(-c2ccccc2)o1	none
CCOC(=O)OCC(=O)C1(O)CCC2C3CCC4=CC(=O)CCC4(C)C3C(O)CC21C (stereo not drawn)	none (no result: PolyA inhibitor)
O=C(CSc1nccc(=O)[nH]1)c1cc2ccccc2o1	ssDAF-12 act 1.3, hgDAF12 agonist 11
O=C(/C=C/c1cn(-c2ccccc2)nc1-c1ccc2c(c1)OCCO2)NCCO	none
COc1ccc(C(C(=O)N(C)C2CCCC2)N(Cc2ccc(F)cc2)C(=O)c2ccc3ccccc3c2)cc1OC (stereo not drawn)	none (no result: PolyA inhibitor, DAX1 inh-2)
CCN(CC)S(=O)(=O)c1ccc(C(O)=C(C#N)c2nc3ccccc3n2C)cc1	none (no result: PolyA inhibitor)
COc1ccccc1N1CCN(CCCCOc2c(OC)cccc2OC)CC1	none
CN(Cc1c(C(=O)N2CCCCCCC2)nc2ccc(Cl)cn12)C1CCOC1 (stereo not drawn)	none
O=C(CSc1ccccc1)Nc1ccc2c(c1)OCO2	hgDAF12 agonist 12.6
Cc1cc(O)c(C2=Nc3ccccc3SC(c3ccc(Cl)cc3)C2)c(=O)o1 (stereo not drawn)	hcDAF12 agonist 6.1
COC(=O)[C@]12CCCCC=C1N(Cc1ccco1)C(=O)[C@H](CC(=O)NCc1ccc(C)o1)C2	none (no result: PolyA inhibitor, DAX1 inh-2)
OCc1cc(Br)ccc1OCc1nc2ccccc2s1	none (no result: ssDAF-12 act, DAX1 inh-1, hcDAF12 agonist, hgDAF12 agonist)
O=C(NC1CCCC1)[C@@H]1CCCN1C(=O)[C@@H](NC(=O)N1CCOCC1)C1CCCCC1	none (no result: PolyA inhibitor, DAX1 inh-2)

Screening results deposited in PubChem BioAssay by several laboratories.
